In PubChem BioAssay AID1159580 (chemical genetic matrix, 2015):
Out of some 5,500 compounds screened, about 2,000 (36%) were called active. Not shown: some 18% with an inconclusive outcome. No stated cut-off is given here; in the data, active means normalized growth mostly below about 0.91 (no sharp cut-off); inconclusive means no clear call, values can overlap the other calls; inactive means mostly above about 0.92. The list shows a part of the results.

Assay: chemical genetic growth profiling, strain panel (AID 1159580);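 further: tested at 20 µM; growth read once vehicle control cultures reached saturation at 30 °C; 1 = growth at the plate median or of vehicle wells; lower values mean less growth of the strain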
Settings: growth OD

Measured: normalized growth

C[C@@H]1C(=O)OC2[C@H](O)C34[C@@H]5OC(=O)[C@@]3(O[C@@H]3OC(=O)[C@H](O)[C@@]34[C@H](C(C)(C)C)[C@H]5O)[C@]21O (some centres undefined)
inactive: S. cerevisiae deletion strains, locus YJR066W, strain TOR1, hits give low values 0.958 | S. cerevisiae deletion strains, locus YKL009W, strain mrt4, hits give low values 1.02 | S. cerevisiae deletion strains, locus YKL068W, hits give low values 1 | S. cerevisiae deletion strains, locus YKL085W, strain MDH1 (second series), hits give low values 1.01 | S. cerevisiae deletion strains, locus YKL085W, strain MDH1, hits give low values 1.01 | S. cerevisiae deletion strains, locus YKL160W, strain elf1, hits give low values 0.981 | S. cerevisiae deletion strains, locus YKL190W, strain CNB1, hits give low values 0.993 | S. cerevisiae deletion strains, locus YKR001C, strain vps1, hits give low values 1.02 | S. cerevisiae deletion strains, locus YKR026C, strain gcn3, hits give low values 0.977 | S. cerevisiae deletion strains, locus YKR091W, strain srl3, hits give low values 0.955 | S. cerevisiae deletion strains, locus YLL001W, strain dnm1, hits give low values 0.987 | S. cerevisiae deletion strains, locus YLL026W, hits give low values 0.984 | S. cerevisiae deletion strains, locus YLL041C, strain sdh2, hits give low values 0.971 | S. cerevisiae deletion strains, locus YLR027C, strain aat2, hits give low values 0.973 | S. cerevisiae deletion strains, locus YLR039C, strain RIC1, hits give low values 1 | S. cerevisiae deletion strains, locus YLR058C, strain SHM2, hits give low values 1 | S. cerevisiae deletion strains, locus YLR102C, strain apc9, hits give low values 1.01 | S. cerevisiae deletion strains, locus YLR113W, strain HOG1, hits give low values 0.997 | S. cerevisiae deletion strains, locus YLR221C, strain rsa3, hits give low values 0.978 | S. cerevisiae deletion strains, locus YLR258W, strain gsy2, hits give low values 0.978 | S. cerevisiae deletion strains, locus YLR262C, strain YPT6 (second series), hits give low values 0.964 | S. cerevisiae deletion strains, locus YLR262C, strain YPT6, hits give low values 1.01 | S. cerevisiae deletion strains, locus YLR268W, strain sec22, hits give low values 1.02 | S. cerevisiae deletion strains, locus YLR320W, strain mms22, hits give low values 0.98 | S. cerevisiae deletion strains, locus YLR330W, strain CHS5, hits give low values 1.01 | S. cerevisiae deletion strains, locus YLR342W, strain FKS1 (second series), hits give low values 1.01 | S. cerevisiae deletion strains, locus YLR342W, strain FKS1, hits give low values 0.982 | S. cerevisiae deletion strains, locus YLR357W, strain rsc2, hits give low values 0.932 | S. cerevisiae deletion strains, locus YLR370C, strain arc18, hits give low values 0.97 | S. cerevisiae deletion strains, locus YLR371W, strain rom2, hits give low values 1.02 | S. cerevisiae deletion strains, locus YLR384C, strain iki3, hits give low values 0.981 | S. cerevisiae deletion strains, locus YLR418C, strain cdc73, hits give low values 1.02 | S. cerevisiae deletion strains, locus YML016C, strain PPZ1, hits give low values 1.01 | S. cerevisiae deletion strains, locus YML032C, strain rad52, hits give low values 1 | S. cerevisiae deletion strains, locus YML120C, strain ndi1, hits give low values 0.975 | S. cerevisiae deletion strains, locus YML124C, strain tub3, hits give low values 1.02 | S. cerevisiae deletion strains, locus YMR058W, strain fet3, hits give low values 0.966 | S. cerevisiae deletion strains, locus YMR078C, strain ctf18, hits give low values 1.02 | S. cerevisiae deletion strains, locus YMR125W, strain sto1, hits give low values 0.941 | S. cerevisiae deletion strains, locus YMR129W, hits give low values 0.959 | S. cerevisiae deletion strains, locus YMR205C, strain PFK2, hits give low values 0.984 | S. cerevisiae deletion strains, locus YMR223W, strain ubp8, hits give low values 1.03 | S. cerevisiae deletion strains, locus YMR231W, strain pep5, hits give low values 0.984 | S. cerevisiae deletion strains, locus YMR263W, strain SAP30, hits give low values 1 | S. cerevisiae deletion strains, locus YMR307W, strain GAS1, hits give low values 0.979 | S. cerevisiae deletion strains, locus YNL067W, strain RPL9B, hits give low values 0.995 | S. cerevisiae deletion strains, locus YNL071W, strain lat1, hits give low values 0.974 | S. cerevisiae deletion strains, locus YNL183C, strain NPR1, hits give low values 0.973 | S. cerevisiae deletion strains, locus YNL209W, strain ssb2, hits give low values 0.971 | S. cerevisiae deletion strains, locus YNL233W, strain BNI4, hits give low values 1 | S. cerevisiae deletion strains, locus YNL248C, strain rpa49, hits give low values 0.961 | S. cerevisiae deletion strains, locus YNL250W, strain rad50, hits give low values 1.02 | S. cerevisiae deletion strains, locus YNL271C, strain bni1, hits give low values 1.01 | S. cerevisiae deletion strains, locus YNL298W, strain CLA4, hits give low values 1.02 | S. cerevisiae deletion strains, locus YNL307C, strain MCK1, hits give low values 1.03 | S. cerevisiae deletion strains, locus YNL322C, strain KRE1 (second series), hits give low values 0.963 | S. cerevisiae deletion strains, locus YNL322C, strain KRE1, hits give low values 1 | S. cerevisiae deletion strains, locus YNR049C, strain mso1, hits give low values 0.95 | S. cerevisiae deletion strains, locus YNR052C, strain pop2, hits give low values 1.01 | S. cerevisiae deletion strains, locus YOL012C, strain htz1 1.18 | S. cerevisiae deletion strains, locus YOL147C, strain pex11, hits give low values 1.02 | S. cerevisiae deletion strains, locus YOR001W, strain rrp6, hits give low values 0.972 | S. cerevisiae deletion strains, locus YOR061W, strain CKA2, hits give low values 1 | S. cerevisiae deletion strains, locus YOR069W, strain VPS5, hits give low values 0.997 | S. cerevisiae deletion strains, locus YOR070C, strain gyp1, hits give low values 0.988 | S. cerevisiae deletion strains, locus YOR080W, strain dia2, hits give low values 0.951 | S. cerevisiae deletion strains, locus YOR083W, strain WHI5, hits give low values 0.988 | S. cerevisiae deletion strains, locus YOR106W, strain vam3, hits give low values 0.978 | S. cerevisiae deletion strains, locus YOR136W, strain idh2, hits give low values 1.01 | S. cerevisiae deletion strains, locus YOR144C, strain elg1, hits give low values 1.01 | S. cerevisiae deletion strains, locus YOR184W, strain ser1, hits give low values 1.03 | S. cerevisiae deletion strains, locus YOR231W, strain MKK1, hits give low values 1.02 | S. cerevisiae deletion strains, locus YOR265W, strain rbl2, hits give low values 0.977 | S. cerevisiae deletion strains, locus YOR270C, strain vph1, hits give low values 0.935 | S. cerevisiae deletion strains, locus YOR290C, strain snf2, hits give low values 0.953 | S. cerevisiae deletion strains, locus YOR316C, strain cot1, hits give low values 1.02 | S. cerevisiae deletion strains, locus YPL051W, strain arl3, hits give low values 0.985 | S. cerevisiae deletion strains, locus YPL055C, strain LGE1, hits give low values 0.998 | S. cerevisiae deletion strains, locus YPL078C, strain atp4, hits give low values 0.984 | S. cerevisiae deletion strains, locus YPL106C, strain sse1, hits give low values 0.944 | S. cerevisiae deletion strains, locus YPL240C, strain hsp82, hits give low values 0.979 | S. cerevisiae deletion strains, locus YPL241C, strain CIN2, hits give low values 0.99 | S. cerevisiae deletion strains, locus YPL256C, strain CLN2, hits give low values 1.06 | S. cerevisiae deletion strains, locus YPR119W, strain clb2, hits give low values 1.01 | S. cerevisiae deletion strains, locus YPR141C, strain kar3, hits give low values 1.01 | S. cerevisiae deletion strains, locus YPR163C, strain tif3, hits give low values 1.02 | S. cerevisiae deletion strains, locus YPR167C, strain met16, hits give low values 1.02 | S. cerevisiae deletion strains, strain wtn01, hits give low values 1.04 | S. cerevisiae strains, strain wild type, hits give low values 0.983
